Results: the supplement of paper PMC10849652
About 8,800 targets were measured; listed, in parts, are those with a hit and a random draw of the rest. About 0.5% of all pairs of compound and target were hits. Unmarked numbers belong to inactive results.

compound: CN1CCc2c(c3ccccc3n2Cc2ccc(C(=O)NO)cc2)C1 [Tubastatin A]; test: log2 fold change, soluble protein after heating vs DMSO (PISA); higher = thermal stabilisation; K562 lysate, 10 uM; active = over 0.2 and 3.5 SD of the protein, either way, in both replicates (recomputed)
Method in brief: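 Following dounce homogenisation of K562 pellets in PBS pH 7.4 with 1 mM MgCl2, crude extract at 1 mg/mL protein was incubated for 30 min with 10 μM compound. Aliquots were then heated for 3 min over 48°C-58°C and pooled, NP-40 was added to 0.5% at 4°C, and soluble protein was recovered as the supernatant at 21,000xg for 90 min. Channel-sum-equalised TMTpro 16plex LC-MS/MS quantified this protein. Each value, from duplicates, is a log-two fold change in thermal stability relative to solvent controls.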

Sequence of UniProt Q96DG6 (Q96DG6 whole entry, looked up): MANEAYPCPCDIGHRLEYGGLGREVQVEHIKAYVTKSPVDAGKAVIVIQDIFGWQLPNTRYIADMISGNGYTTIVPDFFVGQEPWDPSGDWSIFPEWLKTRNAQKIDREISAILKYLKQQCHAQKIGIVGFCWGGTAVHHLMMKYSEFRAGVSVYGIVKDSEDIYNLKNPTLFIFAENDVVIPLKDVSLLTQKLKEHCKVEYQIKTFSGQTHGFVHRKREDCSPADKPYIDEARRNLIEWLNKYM
Sequence of UniProt O00148 (O00148 whole entry, looked up): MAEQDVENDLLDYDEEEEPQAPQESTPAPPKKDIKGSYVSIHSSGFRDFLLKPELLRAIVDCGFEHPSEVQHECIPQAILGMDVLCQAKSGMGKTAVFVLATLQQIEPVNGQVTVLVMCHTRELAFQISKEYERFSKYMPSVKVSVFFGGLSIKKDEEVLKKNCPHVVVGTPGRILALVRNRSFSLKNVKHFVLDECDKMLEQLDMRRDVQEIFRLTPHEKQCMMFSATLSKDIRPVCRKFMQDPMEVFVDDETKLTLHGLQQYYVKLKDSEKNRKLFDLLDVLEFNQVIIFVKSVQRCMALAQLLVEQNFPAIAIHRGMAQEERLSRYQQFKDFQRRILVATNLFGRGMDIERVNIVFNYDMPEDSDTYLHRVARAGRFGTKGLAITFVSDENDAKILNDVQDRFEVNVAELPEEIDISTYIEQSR
Sequence of UniProt P00374 (P00374 whole entry, looked up): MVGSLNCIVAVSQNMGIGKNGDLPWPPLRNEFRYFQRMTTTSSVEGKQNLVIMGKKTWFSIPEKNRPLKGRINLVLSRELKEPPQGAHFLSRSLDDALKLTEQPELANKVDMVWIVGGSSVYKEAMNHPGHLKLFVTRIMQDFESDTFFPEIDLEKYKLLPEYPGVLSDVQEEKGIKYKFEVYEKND
Sequence of UniProt P51530 (P51530 whole entry, looked up): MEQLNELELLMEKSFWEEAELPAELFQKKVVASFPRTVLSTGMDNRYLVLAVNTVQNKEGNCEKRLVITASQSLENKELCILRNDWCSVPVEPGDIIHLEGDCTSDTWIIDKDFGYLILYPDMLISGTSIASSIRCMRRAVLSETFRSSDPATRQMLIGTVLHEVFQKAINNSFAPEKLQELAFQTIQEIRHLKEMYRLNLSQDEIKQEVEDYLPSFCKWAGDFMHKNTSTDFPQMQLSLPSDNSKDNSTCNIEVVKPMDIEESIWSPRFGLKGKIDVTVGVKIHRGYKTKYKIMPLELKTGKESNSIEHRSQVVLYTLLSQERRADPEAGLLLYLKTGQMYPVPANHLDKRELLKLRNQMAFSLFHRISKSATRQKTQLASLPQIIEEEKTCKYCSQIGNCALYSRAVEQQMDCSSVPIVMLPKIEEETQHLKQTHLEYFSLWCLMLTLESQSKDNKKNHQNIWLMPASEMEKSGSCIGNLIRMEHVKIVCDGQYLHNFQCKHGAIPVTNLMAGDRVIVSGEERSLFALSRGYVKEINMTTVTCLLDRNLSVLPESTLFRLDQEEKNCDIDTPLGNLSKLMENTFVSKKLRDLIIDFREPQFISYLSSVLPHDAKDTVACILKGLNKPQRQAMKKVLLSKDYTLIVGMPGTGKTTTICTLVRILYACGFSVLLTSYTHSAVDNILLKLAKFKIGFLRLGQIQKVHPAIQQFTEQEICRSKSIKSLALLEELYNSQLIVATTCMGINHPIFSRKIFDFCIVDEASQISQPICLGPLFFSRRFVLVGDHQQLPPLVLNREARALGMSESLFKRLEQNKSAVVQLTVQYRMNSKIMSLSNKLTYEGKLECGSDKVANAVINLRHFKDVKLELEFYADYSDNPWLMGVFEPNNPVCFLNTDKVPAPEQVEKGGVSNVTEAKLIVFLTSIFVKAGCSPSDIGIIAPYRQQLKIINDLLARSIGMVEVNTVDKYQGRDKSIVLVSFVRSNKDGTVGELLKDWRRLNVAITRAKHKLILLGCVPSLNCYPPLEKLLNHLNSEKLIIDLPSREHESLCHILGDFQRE
Sequence of UniProt Q86Y56 (Q86Y56 whole entry, looked up): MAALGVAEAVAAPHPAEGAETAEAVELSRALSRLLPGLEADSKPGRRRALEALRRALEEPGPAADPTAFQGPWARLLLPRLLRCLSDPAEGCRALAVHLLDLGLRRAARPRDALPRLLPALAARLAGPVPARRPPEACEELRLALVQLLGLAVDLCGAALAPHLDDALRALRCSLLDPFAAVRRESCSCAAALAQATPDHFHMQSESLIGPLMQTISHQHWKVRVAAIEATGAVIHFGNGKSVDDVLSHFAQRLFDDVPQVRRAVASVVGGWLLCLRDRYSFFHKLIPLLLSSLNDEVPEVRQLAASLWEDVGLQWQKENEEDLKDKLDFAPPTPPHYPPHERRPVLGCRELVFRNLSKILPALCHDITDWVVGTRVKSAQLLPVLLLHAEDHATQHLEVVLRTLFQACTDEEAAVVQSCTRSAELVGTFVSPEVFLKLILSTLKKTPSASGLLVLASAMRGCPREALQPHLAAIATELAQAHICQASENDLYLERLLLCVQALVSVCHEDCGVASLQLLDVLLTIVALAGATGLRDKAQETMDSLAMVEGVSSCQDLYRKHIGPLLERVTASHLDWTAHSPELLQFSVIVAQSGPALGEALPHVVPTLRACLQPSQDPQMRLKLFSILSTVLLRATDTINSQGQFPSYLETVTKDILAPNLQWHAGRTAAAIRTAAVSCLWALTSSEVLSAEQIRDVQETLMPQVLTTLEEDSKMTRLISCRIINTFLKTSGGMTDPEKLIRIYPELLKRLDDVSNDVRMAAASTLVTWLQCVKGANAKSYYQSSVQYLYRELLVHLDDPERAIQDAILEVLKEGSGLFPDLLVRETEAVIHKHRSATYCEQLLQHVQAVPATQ
Sequence of UniProt Q8TDD1 (Q8TDD1 whole entry, looked up): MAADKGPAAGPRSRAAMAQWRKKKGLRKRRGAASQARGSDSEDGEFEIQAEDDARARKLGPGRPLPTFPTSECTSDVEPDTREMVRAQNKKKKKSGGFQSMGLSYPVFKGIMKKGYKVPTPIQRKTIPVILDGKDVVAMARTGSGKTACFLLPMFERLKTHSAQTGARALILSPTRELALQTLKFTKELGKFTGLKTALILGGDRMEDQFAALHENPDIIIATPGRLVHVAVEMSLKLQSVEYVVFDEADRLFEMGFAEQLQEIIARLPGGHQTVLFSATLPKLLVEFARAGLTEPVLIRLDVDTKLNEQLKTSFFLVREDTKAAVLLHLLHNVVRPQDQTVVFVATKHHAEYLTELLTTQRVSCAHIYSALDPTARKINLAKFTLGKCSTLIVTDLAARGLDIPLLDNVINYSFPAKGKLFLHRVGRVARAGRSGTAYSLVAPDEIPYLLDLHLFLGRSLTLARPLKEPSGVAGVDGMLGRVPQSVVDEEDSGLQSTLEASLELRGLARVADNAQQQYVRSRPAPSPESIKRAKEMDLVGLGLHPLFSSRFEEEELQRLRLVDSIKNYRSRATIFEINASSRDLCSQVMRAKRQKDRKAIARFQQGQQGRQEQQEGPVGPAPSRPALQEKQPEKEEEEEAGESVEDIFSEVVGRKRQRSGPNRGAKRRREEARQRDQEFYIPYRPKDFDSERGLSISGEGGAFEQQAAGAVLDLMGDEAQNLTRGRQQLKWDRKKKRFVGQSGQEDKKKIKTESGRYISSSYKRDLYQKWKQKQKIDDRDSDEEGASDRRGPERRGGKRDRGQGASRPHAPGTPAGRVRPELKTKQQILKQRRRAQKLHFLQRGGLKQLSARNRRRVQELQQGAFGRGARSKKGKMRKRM
Sequence of UniProt Q9H2P9 (Q9H2P9 whole entry, looked up): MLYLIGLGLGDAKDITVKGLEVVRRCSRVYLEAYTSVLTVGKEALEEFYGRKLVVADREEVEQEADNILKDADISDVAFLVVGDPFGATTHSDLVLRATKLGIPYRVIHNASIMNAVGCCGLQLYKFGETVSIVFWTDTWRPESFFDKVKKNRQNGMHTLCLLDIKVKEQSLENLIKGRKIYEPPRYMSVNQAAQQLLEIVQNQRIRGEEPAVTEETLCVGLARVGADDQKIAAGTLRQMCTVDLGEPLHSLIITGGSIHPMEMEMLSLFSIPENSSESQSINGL
Sequence of UniProt O94760 (O94760 whole entry, looked up): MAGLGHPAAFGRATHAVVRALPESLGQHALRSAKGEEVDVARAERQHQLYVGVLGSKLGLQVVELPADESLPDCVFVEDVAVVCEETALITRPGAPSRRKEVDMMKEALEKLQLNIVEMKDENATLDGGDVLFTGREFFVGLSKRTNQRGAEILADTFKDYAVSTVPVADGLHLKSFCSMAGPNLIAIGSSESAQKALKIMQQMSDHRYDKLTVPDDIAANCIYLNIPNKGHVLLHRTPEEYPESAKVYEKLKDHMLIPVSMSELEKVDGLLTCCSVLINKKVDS
Sequence of UniProt Q9Y2V7 (Q9Y2V7 whole entry, looked up): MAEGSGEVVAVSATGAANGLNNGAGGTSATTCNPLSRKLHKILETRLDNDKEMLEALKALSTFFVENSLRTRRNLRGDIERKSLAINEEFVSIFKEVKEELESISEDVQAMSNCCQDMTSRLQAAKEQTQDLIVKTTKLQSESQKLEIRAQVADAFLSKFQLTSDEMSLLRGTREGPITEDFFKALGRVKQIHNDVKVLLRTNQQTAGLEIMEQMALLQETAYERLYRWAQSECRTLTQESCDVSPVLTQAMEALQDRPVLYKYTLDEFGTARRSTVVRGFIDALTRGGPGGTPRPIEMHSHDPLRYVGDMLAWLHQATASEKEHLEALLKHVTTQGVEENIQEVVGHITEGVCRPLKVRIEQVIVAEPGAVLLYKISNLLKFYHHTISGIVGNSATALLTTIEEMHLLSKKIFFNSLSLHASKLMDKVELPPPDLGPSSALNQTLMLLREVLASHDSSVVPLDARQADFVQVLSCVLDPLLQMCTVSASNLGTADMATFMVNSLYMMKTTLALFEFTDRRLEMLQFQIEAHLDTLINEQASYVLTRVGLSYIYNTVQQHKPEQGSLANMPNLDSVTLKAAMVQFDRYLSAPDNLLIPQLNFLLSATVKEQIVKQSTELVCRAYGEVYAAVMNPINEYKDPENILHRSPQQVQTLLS
Sequence of UniProt P24311 (P24311 whole entry, looked up): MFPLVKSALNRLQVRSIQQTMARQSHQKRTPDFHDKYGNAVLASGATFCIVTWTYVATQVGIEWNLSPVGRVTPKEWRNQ

Target | log2 fold change
CUX1 isoform 3 (UniProt P39880) | 0.003
CLUH, A0A494C0R8 | -0.08
CUX1 isoform 2 (UniProt Q13948) | 0.016
DENND4A isoform 2 (UniProt Q7Z401) | -0.141
DNM2 (UniProt P50570) | -0.051
DAZAP1 (UniProt Q96EP5) | 0.042
DIAPH1 (UniProt H9KV28) | 0.032
DNAAF5 (UniProt Q86Y56) | -0.155
DDAH1 (UniProt O94760) | 0.007
CNOT4 isoform 9 (UniProt O95628) | 0.04
CLPB isoform 2 (UniProt Q9H078) | -0.075
DNAH5 (UniProt Q8TE73) | 0.073
DPH5 isoform 5 (UniProt Q9H2P9) | 0.02
DAPK1 isoform 3 (UniProt P53355) | 0.001
COX7B (UniProt P24311) | 0.02
CIP2A (UniProt Q8TCG1) | -0.294 (active)
DNA2 (UniProt P51530) | -0.15
COG2 (UniProt Q14746) | -0.114

Target | log2 fold change
DCP1A (UniProt Q9NPI6) | 0
CSNK1E (UniProt P49674) | -0.159
DMAC2L (UniProt Q99766) | 0
DENND1B (UniProt Q6P3S1) | 0.152
COG6 (UniProt Q9Y2V7) | -0.062
CORO7 (UniProt P57737) | 0.011
DHFR (UniProt P00374) | -0.111
CHMP4A isoform 2 (UniProt Q9BY43) | 0.048
DDX39A (UniProt O00148) | -0.171
DCTN1 isoform 4 (UniProt Q14203) | -0.254
CMBL (UniProt Q96DG6) | 0.001
DBF4 (UniProt Q9UBU7) | -0.072
DHRS11 (UniProt Q6UWP2) | -0.083
DDX54 isoform 2 (UniProt Q8TDD1) | -0.047
CNTN4 (UniProt Q8IWV2) | 0.185
CNNM2 (UniProt Q9H8M5) | -0.105
CSTF2 (UniProt P33240) | 0.011
